What all share (test): MIB bead binding, log2 fold change vs DMSO (log2 ratio); higher = less competition (weaker engagement)
The target of assay [1] is T1, ATG1 (UniProt Q5A649).
T1 sequence (whole entry): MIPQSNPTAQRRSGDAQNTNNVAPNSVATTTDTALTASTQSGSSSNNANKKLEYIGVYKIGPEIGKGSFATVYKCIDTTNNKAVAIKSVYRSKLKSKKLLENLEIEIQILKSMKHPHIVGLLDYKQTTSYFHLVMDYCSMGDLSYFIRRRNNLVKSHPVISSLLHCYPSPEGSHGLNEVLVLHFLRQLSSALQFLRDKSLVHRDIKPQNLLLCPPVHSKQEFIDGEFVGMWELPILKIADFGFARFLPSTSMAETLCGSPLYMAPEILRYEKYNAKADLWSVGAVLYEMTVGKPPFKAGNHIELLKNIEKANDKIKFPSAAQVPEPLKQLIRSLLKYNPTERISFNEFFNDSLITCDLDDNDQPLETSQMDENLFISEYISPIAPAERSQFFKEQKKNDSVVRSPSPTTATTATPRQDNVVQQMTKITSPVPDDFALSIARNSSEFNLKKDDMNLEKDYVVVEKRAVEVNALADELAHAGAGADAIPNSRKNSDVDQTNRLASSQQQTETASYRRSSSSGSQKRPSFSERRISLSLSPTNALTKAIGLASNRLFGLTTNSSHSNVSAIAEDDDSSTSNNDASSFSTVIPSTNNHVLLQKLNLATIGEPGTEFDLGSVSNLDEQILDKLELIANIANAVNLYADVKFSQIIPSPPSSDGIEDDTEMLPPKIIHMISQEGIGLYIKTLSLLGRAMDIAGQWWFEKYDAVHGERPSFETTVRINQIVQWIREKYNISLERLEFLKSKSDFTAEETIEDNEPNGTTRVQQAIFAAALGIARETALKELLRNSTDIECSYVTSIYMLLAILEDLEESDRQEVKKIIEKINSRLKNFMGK

For assay [2], the target named is T2, PKC1 (UniProt P43057).
T2 sequence (whole entry): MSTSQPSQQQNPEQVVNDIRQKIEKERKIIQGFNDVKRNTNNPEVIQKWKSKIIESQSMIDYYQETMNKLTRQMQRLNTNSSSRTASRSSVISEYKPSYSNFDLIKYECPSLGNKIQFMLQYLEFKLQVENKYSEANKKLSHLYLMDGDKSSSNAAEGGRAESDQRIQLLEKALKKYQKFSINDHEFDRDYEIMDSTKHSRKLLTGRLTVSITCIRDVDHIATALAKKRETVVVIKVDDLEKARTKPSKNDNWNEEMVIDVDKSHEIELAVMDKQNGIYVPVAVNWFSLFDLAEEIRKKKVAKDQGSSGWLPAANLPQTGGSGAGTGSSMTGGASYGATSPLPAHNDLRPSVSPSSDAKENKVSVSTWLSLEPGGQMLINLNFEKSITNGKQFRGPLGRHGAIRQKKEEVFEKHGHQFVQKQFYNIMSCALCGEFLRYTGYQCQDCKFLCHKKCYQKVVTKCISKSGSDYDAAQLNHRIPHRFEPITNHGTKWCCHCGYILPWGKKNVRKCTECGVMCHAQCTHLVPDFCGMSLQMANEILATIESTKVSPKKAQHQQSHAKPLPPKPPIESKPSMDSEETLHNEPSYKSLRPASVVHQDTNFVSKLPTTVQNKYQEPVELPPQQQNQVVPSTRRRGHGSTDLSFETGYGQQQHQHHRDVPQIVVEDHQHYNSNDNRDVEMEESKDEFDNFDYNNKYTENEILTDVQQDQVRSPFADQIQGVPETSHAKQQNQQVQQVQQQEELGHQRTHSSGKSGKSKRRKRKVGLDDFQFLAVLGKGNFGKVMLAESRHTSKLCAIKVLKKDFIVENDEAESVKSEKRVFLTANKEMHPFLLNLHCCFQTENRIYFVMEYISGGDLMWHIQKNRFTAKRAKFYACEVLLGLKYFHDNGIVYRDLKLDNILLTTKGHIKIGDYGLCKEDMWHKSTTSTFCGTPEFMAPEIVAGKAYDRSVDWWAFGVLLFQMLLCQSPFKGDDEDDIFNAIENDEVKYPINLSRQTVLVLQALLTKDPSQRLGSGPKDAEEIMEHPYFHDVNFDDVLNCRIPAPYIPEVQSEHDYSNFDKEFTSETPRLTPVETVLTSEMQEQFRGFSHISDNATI

For assay [3], the target named is T3, PKH2 (UniProt Q5A3P6).
T3 sequence (whole entry): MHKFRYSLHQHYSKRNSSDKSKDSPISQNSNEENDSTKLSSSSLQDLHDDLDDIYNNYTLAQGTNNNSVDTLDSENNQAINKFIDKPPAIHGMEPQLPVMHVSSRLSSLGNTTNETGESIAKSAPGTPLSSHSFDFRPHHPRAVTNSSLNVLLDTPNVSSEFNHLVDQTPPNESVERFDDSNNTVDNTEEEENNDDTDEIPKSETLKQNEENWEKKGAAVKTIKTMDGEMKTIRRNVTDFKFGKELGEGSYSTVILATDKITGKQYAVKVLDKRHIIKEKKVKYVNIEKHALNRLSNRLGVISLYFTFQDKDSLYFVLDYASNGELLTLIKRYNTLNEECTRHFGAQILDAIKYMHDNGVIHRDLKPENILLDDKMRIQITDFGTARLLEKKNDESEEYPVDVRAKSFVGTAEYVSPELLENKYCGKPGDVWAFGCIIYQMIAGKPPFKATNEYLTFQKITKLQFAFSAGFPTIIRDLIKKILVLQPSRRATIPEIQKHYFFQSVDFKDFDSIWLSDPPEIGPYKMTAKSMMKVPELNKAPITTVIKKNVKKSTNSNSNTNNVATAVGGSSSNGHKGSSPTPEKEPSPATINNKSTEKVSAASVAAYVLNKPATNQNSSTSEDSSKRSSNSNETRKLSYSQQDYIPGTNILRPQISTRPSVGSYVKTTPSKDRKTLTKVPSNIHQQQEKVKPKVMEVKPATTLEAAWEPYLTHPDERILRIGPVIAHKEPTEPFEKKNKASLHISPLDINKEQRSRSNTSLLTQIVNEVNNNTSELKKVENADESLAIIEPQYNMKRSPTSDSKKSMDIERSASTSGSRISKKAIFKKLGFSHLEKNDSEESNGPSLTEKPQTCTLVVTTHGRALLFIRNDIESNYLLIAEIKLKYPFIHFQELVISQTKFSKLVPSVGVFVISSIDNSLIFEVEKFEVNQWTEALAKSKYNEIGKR

On to `Cc1[nH]nc2ccc(-c3cc(OC[C@@H](N)Cc4ccccc4)cnc3-c3ccoc3)cc12`, for which the “MIB bead binding (log2)” value was -0.123 in assay [1] (0.1 µM); -0.147 in assay [1] (1 µM); -0.524 in assay [1] (10 µM); -0.235 in assay [2] (0.1 µM); 0.00546 in assay [2] (1 µM); -0.233 in assay [2] (10 µM). The results for the “MIB bead binding (log2)” value in assay [3] (0.1 µM), in assay [3] (1 µM) and in assay [3] (10 µM) were -0.165, -0.0865 and -0.756, respectively.

(Values after the supplement of paper PMC11741263, “Chemoproteomic Profiling of C. albicans for Characterization of Anti-fungal Kinase Inhibitors” (bioRxiv, 2025).)
